# The supplement of paper PMC8728848
# Only a selection was taken, and the strongest signals are over-represented in it overall.
# Key:
# Test in all cases: glycan array binding signal (z-score within array); higher = stronger binding
# Settings in all cases: glycan notation: IUPAC condensed, linker removed
# [1] = target: GlcA3S(b1-3)Gal(b1-4)GlcNAc(b1-3)Gal(b1-4)Glc
# Procedure, shortened: (§1)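 Glycan array binding is given as a within-array Z-score, which can be read as non-binding when negative. The arrays, 3228 of them, came from the Consortium for Functional Glycomics database and were retained only where the protein sequence was available. Z-scores were averaged across arrays of the same protein sequence at different concentrations or buffers and across linkers.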
# [2] = target: GlcNAc(a1-4)Gal(b1-4)GlcNAc
# Procedure, shortened: as §1
# [3] = target: GlcNAc(a1-4)Gal(b1-4)GlcNAc(b1-3)Gal(b1-4)GlcNAc(b1-3)Gal(b1-4)GlcNAc
# Procedure, shortened: as §1
# [4] = target: GlcNAc(b1-2)[GlcNAc(b1-4)]Man(a1-3)[GlcNAc(b1-2)Man(a1-6)]Man(b1-4)GlcNAc(b1-4)GlcNAc
# Procedure, shortened: as §1
# [5] = target: GlcNAc(b1-2)[GlcNAc(b1-6)]Man(a1-6)[GlcNAc(b1-2)Man(a1-3)]Man(b1-4)GlcNAc(b1-4)GlcNAc
# Procedure, shortened: as §1
# [6] = target: GlcNAc(b1-2)[GlcNAc(b1-6)]Man(a1-6)[GlcNAc(b1-2)Man(a1-3)]Man(b1-4)GlcNAc(b1-4)[Fuc(a1-6)]GlcNAc
# Procedure, shortened: as §1
# [7] = target: GlcNAc(b1-3)Gal(b1-4)GlcNAc(b1-3)Gal(b1-4)GlcNAc
# Procedure, shortened: as §1
# [8] = target: GlcNAc(b1-3)Gal(b1-4)GlcNAc(b1-3)Gal(b1-4)GlcNAc(b1-2)Man(a1-3)[GlcNAc(b1-3)Gal(b1-4)GlcNAc(b1-3)Gal(b1-4)GlcNAc(b1-2)Man(a1-6)]Man(b1-4)GlcNAc(b1-4)GlcNAc
# Procedure, shortened: as §1
# [9] = target: GlcNAc(b1-3)Gal(b1-4)GlcNAc(b1-3)Gal(b1-4)GlcNAc(b1-3)GalNAc
# Procedure, shortened: as §1
# [10] = target: GlcNAc(b1-3)Gal(b1-4)GlcNAc(b1-3)[GlcNAc(b1-3)Gal(b1-4)GlcNAc(b1-3)]GalNAc
# Procedure, shortened: as §1
# GlcNAc(b1-3)Man = target: GlcNAc(b1-3)Man
# Procedure, shortened: as §1
# [11] = target: GlcNAc(b1-6)Gal(b1-4)GlcNAc
# Procedure, shortened: as §1
# GlcNAc(b1-6)GalNAc = target: GlcNAc(b1-6)GalNAc
# Procedure, shortened: as §1
# Kdn(a2-3)Gal(b1-4)Glc = target: Kdn(a2-3)Gal(b1-4)Glc
# Procedure, shortened: as §1
# [12] = target: Man(a1-2)Man(a1-6)[Man(a1-3)]Man(a1-6)[Man(a1-2)Man(a1-2)Man(a1-3)]Man
# Procedure, shortened: as §1
# Man(a1-3)[Man(a1-6)]Man = target: Man(a1-3)[Man(a1-6)]Man
# Procedure, shortened: as §1
# [13] = target: Neu5Ac(a2-3)Gal(b1-3)GalNAc
# Procedure, shortened: as §1
# [14] = target: Neu5Ac(a2-3)Gal(b1-3)GlcNAc(b1-3)Gal(b1-3)GlcNAc
# Procedure, shortened: as §1
# [15] = target: Neu5Ac(a2-3)Gal(b1-3)GlcNAc(b1-6)GalNAc
# Procedure, shortened: as §1
# [16] = target: Neu5Ac(a2-3)Gal(b1-4)GlcNAc(b1-3)Gal
# Procedure, shortened: as §1
# [17] = target: Neu5Ac(a2-3)Gal(b1-4)GlcNAc(b1-3)Gal(b1-3)GlcNAc
# Procedure, shortened: as §1
# [18] = target: Neu5Ac(a2-3)Gal(b1-4)GlcNAc(b1-3)Gal(b1-4)GlcNAc(b1-3)[Neu5Ac(a2-3)Gal(b1-4)GlcNAc(b1-3)Gal(b1-4)GlcNAc(b1-6)]GalNAc
# Procedure, shortened: as §1
# [19] = target: Neu5Ac(a2-6)Gal(b1-4)GlcNAc(b1-2)Man(a1-3)[Neu5Ac(a2-6)Gal(b1-4)GlcNAc(b1-2)Man(a1-6)]Man(b1-4)GlcNAc(b1-4)[Fuc(a1-6)]GlcNAc
# Procedure, shortened: as §1
# [20] = target: Neu5Ac(a2-6)Gal(b1-4)GlcNAc(b1-2)Man(a1-6)[Man(a1-3)]Man(b1-4)GlcNAc(b1-4)GlcNAc
# Procedure, shortened: as §1
# [21] = target: Neu5Ac(a2-6)Gal(b1-4)GlcNAc(b1-3)Gal(b1-4)GlcNAc(b1-3)GalNAc
# Procedure, shortened: as §1
# [22] = target: Neu5Ac(a2-6)Gal(b1-4)GlcNAc(b1-3)Gal(b1-4)[Fuc(a1-3)]GlcNAc(b1-3)Gal(b1-4)[Fuc(a1-3)]GlcNAc
# Procedure, shortened: as §1
# [23] = target: Neu5Ac(a2-6)Gal(b1-4)GlcNAc(b1-3)[Neu5Ac(a2-6)Gal(b1-4)GlcNAc(b1-6)]GalNAc
# Procedure, shortened: as §1
# [24] = target: Neu5Ac(a2-6)Gal(b1-4)GlcNAc6S
# Procedure, shortened: as §1
# Neu5Ac(a2-8)Neu5Ac = target: Neu5Ac(a2-8)Neu5Ac
# Procedure, shortened: as §1
# [25] = target: Neu5Ac(b2-6)Gal(b1-4)GlcNAc
# Procedure, shortened: as §1
binder,measurement,setting,value
PpFlo1 (Pichia pastoris) (protein) MGSSHHHHHHSSGLVPRGSHMQESGDGDISDSAYACDIDATRYDGFNATIYEFQPGDGRLTRDPVFMSTGYLNRTQLHSITGVTDPGFSIYTPGVPTTTLYGIPNVNWENLLLELKGYFRAEVSGDYGLSLRNIDDSAILFFGKETAFQCCNENSISNEASTDYSLFTIFRQEGDETTNLDSFTYTQYLEAGKYYPVRTFFVNIERHAVFNFTMTLPDGTELTDFHNYIYQFGALDEEQCQA,glycan array binding signal (z-score),[1],-0.4
same,glycan array binding signal (z-score),[2],0.008
same,glycan array binding signal (z-score),[3],0.046
same,glycan array binding signal (z-score),[4],-0.171
same,glycan array binding signal (z-score),[5],-0.18
same,glycan array binding signal (z-score),[6],0.03
same,glycan array binding signal (z-score),[7],0.551
same,glycan array binding signal (z-score),[8],0.609
same,glycan array binding signal (z-score),[9],-0.514
same,glycan array binding signal (z-score),[10],-0.39
same,glycan array binding signal (z-score),GlcNAc(b1-3)Man,1.9
same,glycan array binding signal (z-score),[11],-0.375
same,glycan array binding signal (z-score),GlcNAc(b1-6)GalNAc,-0.373
same,glycan array binding signal (z-score),Kdn(a2-3)Gal(b1-4)Glc,-0.2
same,glycan array binding signal (z-score),[12],-0.565
same,glycan array binding signal (z-score),Man(a1-3)[Man(a1-6)]Man,-0.074
same,glycan array binding signal (z-score),[13],-0.261
same,glycan array binding signal (z-score),[14],-0.308
same,glycan array binding signal (z-score),[15],-0.067
same,glycan array binding signal (z-score),[16],-0.31
same,glycan array binding signal (z-score),[17],-0.004
same,glycan array binding signal (z-score),[18],0.078
same,glycan array binding signal (z-score),[19],0.148
same,glycan array binding signal (z-score),[20],-0.445
same,glycan array binding signal (z-score),[21],-0.424
same,glycan array binding signal (z-score),[22],0.701
same,glycan array binding signal (z-score),[23],0.261
same,glycan array binding signal (z-score),[24],2.26
same,glycan array binding signal (z-score),Neu5Ac(a2-8)Neu5Ac,0.146
same,glycan array binding signal (z-score),[25],0.76
